{
  "source": "paper PMC4336329",
  "about": "(PLoS ONE, 2015)",
  "note": "Screen size: about 310,000 compounds; about 14,000 (4.5%) showed an effect of 50% or more. Effects have a minus sign here. The list comes from a sample in which strong results are over-represented; it also holds similar structures and randomly drawn compounds.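 Also: peak tail current of the secondary pulse compared with the same well before compound.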",
  "data": [
    {"target": "human ether-à-go-go-related gene (hERG) potassium channel (human, UniProt Q12809)", "sequence (Q12809 whole entry, looked up)": "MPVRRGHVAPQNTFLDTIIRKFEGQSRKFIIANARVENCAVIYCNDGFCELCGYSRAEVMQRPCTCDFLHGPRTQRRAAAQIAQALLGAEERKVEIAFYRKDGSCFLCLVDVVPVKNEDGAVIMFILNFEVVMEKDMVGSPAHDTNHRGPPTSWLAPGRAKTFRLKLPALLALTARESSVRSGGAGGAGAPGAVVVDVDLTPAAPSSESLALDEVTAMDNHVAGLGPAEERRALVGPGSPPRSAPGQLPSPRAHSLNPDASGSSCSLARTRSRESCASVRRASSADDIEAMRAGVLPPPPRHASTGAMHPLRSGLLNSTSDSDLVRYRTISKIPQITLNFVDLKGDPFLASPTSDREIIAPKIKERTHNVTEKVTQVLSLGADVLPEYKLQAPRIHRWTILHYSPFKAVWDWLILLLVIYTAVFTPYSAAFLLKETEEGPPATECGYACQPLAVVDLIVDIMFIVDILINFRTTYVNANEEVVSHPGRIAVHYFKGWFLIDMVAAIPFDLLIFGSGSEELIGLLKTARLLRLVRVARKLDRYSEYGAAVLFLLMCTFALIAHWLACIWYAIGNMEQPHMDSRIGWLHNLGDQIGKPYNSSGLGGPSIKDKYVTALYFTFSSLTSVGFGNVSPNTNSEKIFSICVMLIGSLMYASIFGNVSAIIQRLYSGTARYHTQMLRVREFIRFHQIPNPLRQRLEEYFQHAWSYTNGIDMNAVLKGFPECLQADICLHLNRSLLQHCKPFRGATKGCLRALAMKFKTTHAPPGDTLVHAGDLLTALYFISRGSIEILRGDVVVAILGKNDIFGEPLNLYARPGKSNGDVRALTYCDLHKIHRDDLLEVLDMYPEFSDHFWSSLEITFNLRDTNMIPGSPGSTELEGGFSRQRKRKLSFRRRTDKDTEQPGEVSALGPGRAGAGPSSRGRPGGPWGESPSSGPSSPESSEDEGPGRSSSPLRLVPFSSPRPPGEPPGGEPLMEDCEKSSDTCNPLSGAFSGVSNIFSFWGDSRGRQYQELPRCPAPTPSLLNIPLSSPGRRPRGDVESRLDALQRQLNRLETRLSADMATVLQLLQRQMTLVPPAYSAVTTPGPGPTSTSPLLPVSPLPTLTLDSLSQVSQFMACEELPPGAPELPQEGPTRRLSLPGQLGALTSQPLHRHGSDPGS", "experiment": "primary screen, population patch clamp on CHO cells stably expressing hERG; higher = less effect of the substance", "units": {"hERG current change (%, negative = inhibition) at 10uM": "%"}, "values": [
      {"smiles": "CCOC(=O)c1cc2c(=O)n3ccccc3nc2n(Cc2ccco2)c1=NC(=O)c1ccccc1OCC", "hERG current change (%, negative = inhibition) at 10uM": -50},
      {"smiles": "CCOC(=O)C1CCN(S(=O)(=O)c2ccc(C)c(C(=O)NC3CCCCC3)c2)CC1", "hERG current change (%, negative = inhibition) at 10uM": -55.8},
      {"smiles": "CN(C)CCCNC(=O)/C(=C\\c1ccc(-c2ccc(Br)cc2)o1)NC(=O)c1ccccc1", "hERG current change (%, negative = inhibition) at 10uM": -75.1},
      {"smiles": "COc1cc(OC)cc(C(=O)N2CCN(C(=O)COc3ccc4ccccc4c3)CC2)c1", "hERG current change (%, negative = inhibition) at 10uM": -64.8},
      {"smiles": "O=C(c1ccco1)N1CCN(C(=O)c2cc3ccccc3oc2=O)CC1", "hERG current change (%, negative = inhibition) at 10uM": -13.2},
      {"smiles": "C=CCNC(=O)CC1C(=O)NCCN1Cc1ccc(-c2ccccc2)cc1", "note": "(centres unmarked)", "hERG current change (%, negative = inhibition) at 10uM": -7.59},
      {"smiles": "COc1ccc(Cl)cc1NC(=O)c1noc(C)c1[N+](=O)[O-]", "hERG current change (%, negative = inhibition) at 10uM": -29.5},
      {"smiles": "O=C(Cc1ccc(F)cc1)N1CCC(N2CCC(C(=O)N3CCOCC3)CC2)CC1", "hERG current change (%, negative = inhibition) at 10uM": 9.76},
      {"smiles": "Cc1nn(-c2ccccc2)c2nc(-c3ccccc3)cc(C(=O)N3CCOCC3)c12", "hERG current change (%, negative = inhibition) at 10uM": -25.9},
      {"smiles": "Cc1cccc(NC(=O)COC(=O)c2ccc([N+](=O)[O-])o2)c1C", "hERG current change (%, negative = inhibition) at 10uM": 8.7},
      {"smiles": "CC(C)CNC(=O)/C=C/C=C/CCCC/C=C/c1ccc2c(c1)OCO2", "hERG current change (%, negative = inhibition) at 10uM": 20.7},
      {"smiles": "O=C(COc1ccccc1)NC1CCCCCCC1", "hERG current change (%, negative = inhibition) at 10uM": -4.51},
      {"smiles": "COc1ccccc1NS(=O)(=O)c1cc(-c2cnc(C3CC3)o2)ccc1C", "hERG current change (%, negative = inhibition) at 10uM": 3.37},
      {"smiles": "CC1(C)NC(=O)N(CC(=O)O)C1=O", "hERG current change (%, negative = inhibition) at 10uM": 18},
      {"smiles": "Cc1ccc(S(=O)(=O)c2cc3c(=O)n4ccccc4nc3n(CCCN3CCOCC3)c2=N)cc1C", "hERG current change (%, negative = inhibition) at 10uM": -36.8},
      {"smiles": "COc1ccc(C)cc1NC(=O)C1CCCN1S(=O)(=O)c1ccc2c(c1)CCC(=O)N2", "note": "(centres unmarked)", "hERG current change (%, negative = inhibition) at 10uM": -50.8},
      {"smiles": "Cc1cc(C)n(-c2nc(NCCN(C)C)c3c4c(sc3n2)CCCC4)n1", "hERG current change (%, negative = inhibition) at 10uM": -16.3},
      {"smiles": "CC(C)CC(=O)Nc1ccccc1Oc1ccccc1", "hERG current change (%, negative = inhibition) at 10uM": -2.96},
      {"smiles": "Cc1ccc(NC(=O)CN(C)C(=O)c2ccc(-n3cncn3)c([N+](=O)[O-])c2)cc1", "hERG current change (%, negative = inhibition) at 10uM": -49.2},
      {"smiles": "C#CCOCCOCCOCCNc1nc(N2CCN(C(=O)[C@H](CCC(=O)O)n3cc(C(N)[C@H](C)CC)nn3)CC2)nc(N2CCN(C(=O)[C@H](Cc3ccc(O)cc3)n3cc(C(N)[C@H](C)CC)nn3)CC2)n1.Cl", "note": "(some centres unmarked)", "hERG current change (%, negative = inhibition) at 10uM": 7.62},
      {"smiles": "CCOCCCNC(=O)c1cc(C)nn1-c1ccccc1", "hERG current change (%, negative = inhibition) at 10uM": 11},
      {"smiles": "FC(F)(F)c1cc(-c2cccs2)nc(N2CCOCC2)n1", "hERG current change (%, negative = inhibition) at 10uM": 1.94},
      {"smiles": "Cc1nn(C)cc1/C=N/NC(=O)Cn1nccc1C", "hERG current change (%, negative = inhibition) at 10uM": -1.28},
      {"smiles": "COc1cccc(-c2nc3ccc(O)cc3c(=O)o2)c1", "hERG current change (%, negative = inhibition) at 10uM": 1.21},
      {"smiles": "CCOc1ccc(N2C(=O)C3CCCN3C2=O)cc1", "note": "(centres unmarked)", "hERG current change (%, negative = inhibition) at 10uM": 10.1},
      {"smiles": "COc1ccc(C(=O)NNC(=O)CN2CCC(n3nnc4cc(F)ccc43)CC2)cc1", "hERG current change (%, negative = inhibition) at 10uM": -18.4},
      {"smiles": "CCN1CCN(CCCOc2ccccc2-c2ccccc2)CC1.O=C(O)C(=O)O", "hERG current change (%, negative = inhibition) at 10uM": -66.6},
      {"smiles": "COc1ccc(C(CNC(=O)COc2ccccc2C)N2CCCC2)cc1", "note": "(centres unmarked)", "hERG current change (%, negative = inhibition) at 10uM": -40.8},
      {"smiles": "Cc1c(CCOC(=O)CC23CC4CC(CC(C4)C2)C3)sc[n+]1CC(=O)c1ccccc1.[Br-]", "hERG current change (%, negative = inhibition) at 10uM": -59.4},
      {"smiles": "CN(C)S(=O)(=O)N1CCC(Oc2ccc(C(=O)NCCc3cscn3)cc2)CC1", "hERG current change (%, negative = inhibition) at 10uM": 0.0832},
      {"smiles": "O=C(NC1CCCCC1)C1CCN(C(=O)c2ccc(Cl)cc2)CC1", "hERG current change (%, negative = inhibition) at 10uM": -6.16},
      {"smiles": "NC(=O)c1ccsc1NC(=O)CS(=O)(=O)c1ccccc1", "hERG current change (%, negative = inhibition) at 10uM": -8.27},
      {"smiles": "Cc1nnc(SCCn2c(N3CCCC(C)C3)nc3c2c(=O)n(C)c(=O)n3C)s1", "note": "(centres unmarked)", "hERG current change (%, negative = inhibition) at 10uM": -5.21},
      {"smiles": "CCN(CC(=O)NCc1cccs1)C(=O)c1cc(S(=O)(=O)N2CCCCC2)ccc1Cl", "hERG current change (%, negative = inhibition) at 10uM": -40.2},
      {"smiles": "CCCn1c(=N)n(CC(O)COc2ccc(C)cc2)c2ccccc21.Cl", "note": "(centres unmarked)", "hERG current change (%, negative = inhibition) at 10uM": -89},
      {"smiles": "CCN1CCN(CC(=O)N2N=C(c3cccs3)CC2c2ccc(OC)cc2)C(=O)C1=O", "note": "(centres unmarked)", "hERG current change (%, negative = inhibition) at 10uM": -8.83},
      {"smiles": "CCOc1ccc(C(=O)c2cc([N+](=O)[O-])ccc2N2CCOCC2)cc1", "hERG current change (%, negative = inhibition) at 10uM": -20.4},
      {"smiles": "CC(=O)Nc1ccc(NC(=O)c2sc(-c3ccccc3)nc2C)cc1", "hERG current change (%, negative = inhibition) at 10uM": 10.6},
      {"smiles": "CC1(C)C2CCC13CS(=O)(=O)N[C@@H]3C2", "note": "(some centres unmarked)", "hERG current change (%, negative = inhibition) at 10uM": 20.5},
      {"smiles": "O=C(CN1CCN(c2ccccc2O)CC1)NC(=O)NC1CCCC1", "hERG current change (%, negative = inhibition) at 10uM": -0.609},
      {"smiles": "Cc1cc(OCC(=O)N2C[C@H]3C[C@@H](C2)c2cccc(=O)n2C3)c2c(C)c(C)c(=O)oc2c1", "hERG current change (%, negative = inhibition) at 10uM": 0.123},
      {"smiles": "Nc1ncn[nH]1", "hERG current change (%, negative = inhibition) at 10uM": 13.5},
      {"smiles": "COCCCNC(=O)c1ccc(CS(=O)(=O)c2ccc(Br)cc2)o1", "hERG current change (%, negative = inhibition) at 10uM": -14.3},
      {"smiles": "CCC1(CCc2ccncc2)C(=O)NC(=O)NC1=O", "hERG current change (%, negative = inhibition) at 10uM": -4.69},
      {"smiles": "CCCCn1c(C)cc(/C=C(\\C#N)C(=O)O)c1C", "hERG current change (%, negative = inhibition) at 10uM": -80},
      {"smiles": "CCN(CC)CCCNc1nc(-n2nc(C)cc2C)nc2sc3c(c12)CC(C)(C)OC3", "hERG current change (%, negative = inhibition) at 10uM": -23},
      {"smiles": "COc1ccc(NC(C)=O)cc1S(=O)(=O)N1CCN(C/C=C/c2ccccc2)CC1", "hERG current change (%, negative = inhibition) at 10uM": -69.3}
    ]}
  ]
}
